# PubChem BioAssay (Tox21)
# Values joined by “and” are separate entries in the source; they are usually repeats but may differ in a detail not shown here. Equal values may be shown once. Inconclusive results are not listed. Entries that show only a call come without a potency. Active and inactive are the calls of the source. The call rests on the fitted dose curve; in most records, active means well fitted cell-killing curve with a large enough effect in the repeat runs; inconclusive means weak or mixed curves, or effect the other way; inactive means flat fitted curve, though single readings scatter.
# Assay: qHTS assay to identify small molecule antagonists of the androgen receptor (AR) signaling pathway using the MDA cell line in the presence of 0.5 nM R1881 - cell viability counter screen (AID 1259242); further: nearly all actives have a fitted effect of over 45% in size
# Settings: MDA-kb2 viability, CellTiter-Fluor protease fluorescence, 16 h; series mostly up to 92.4 µM
# Source text: U.S. Tox21 Program National Center for Advancing Translational Sciences [NCATS] NIH Chemical Genomics Center [NCGC] U.S. Environmental Protection Agency [EPA] National Institutes of Environmental Health Sciences [NIEHS] National Toxicology Program [NTP] U.S. Food and Drug Administration [FDA] Tox21 Assay Overview: Androgen receptor (AR) is an important member of the nuclear receptor family. Its signaling plays a critical role in AR-dependent prostate cancer and other androgen related diseases. Considerable attention has been given in the past decades to develop methods to study and screen for the environmental chemicals that have the potential to interfere with metabolic homeostasis, reproduction, developmental and behavioral functions. Therefore AR binding assay for screening androgen antagonists can be used to identify potential endocrine disruptors. MDA-kb2 cells (from ATCC, deposited by Wilson et al.) were used to screen for AR inhibitors against Tox21 compound libraries. These cells are human breast carcinoma cells that were stably transfected with a luciferase reporter gene under control of the MMTV promoter that contains response elements for both androgen receptor (AR) and glucocorticoid receptor (GR). The current screening for identification of AR inhibitors against Tox21 libraries used lower concentration of (0.5 nM) R1881 as a stimulator. The cytotoxicity of the Tox21 compound libraries against MDA-kb2 cell line was tested by measuring live-cell protease activity using CellTiter-Fluor assay in the same wells.
# Tox21 Assay Protocol Summary: MDA-kb2 cells (cells cultured without CO2) were dispensed at 3,000 cells/well in 4 uL of culture medium into white wall/solid-bottom 1536-well plates (Corning Life Sciences, Corning, NY) using a Multidrop Combi (ThermoFisher Scientific, Waltham, MA) dispenser. After the assay plates were incubated at a 37C and 0% CO2 for 5 hr, 23 nL of compounds dissolved in DMSO, positive controls or DMSO only was transferred to the assay plate by a Pintool station (Kalypsys, San Diego, CA). The transfer of compounds was followed by the addition of 1 uL of 0.5 nM (final concentration) agonist (R1881)/culture medium using a Flying Reagent Dispenser (FRD, Aurora Discovery, San Diego, CA). The plates were incubated at 37C and 0% CO2 for 16 hr. For cytotoxicity assay, 1 uL of CellTiter-Fluor reagent (Promega Corporation, Madison, WI) was added to each well using the FRD and after 30 min incubation at 37C and 0% CO2, The fluorescence intensity was measured using ViewLux plate reader (PerkinElmer, Shelton, CT).
# Potency means the concentration at half of the fitted maximal effect.
row,SMILES,Potency
1,O=C(N[C@H]1CN2CCC1CC2)c1ccc2c(c1)OCCO2,inactive
2,CC(=O)NNc1ccccc1,inactive
3,Cc1nnc(-c2ccccc2)c(=O)n1N,inactive
4,CN(C1CCCCC1)C1CCCCC1,inactive
5,CCC(C)(C)c1ccc(O)c(C(C)(C)CC)c1,67.8 µM (active)
6,CCC[N+](CCC)(CCC)CCC,inactive
7,O=C(NCNC(=O)NC1C(=O)NC(=O)N1CO)NC1C(=O)NC(=O)N1CO (stereo not given),inactive
8,O=C(Cc1ccccc1)OCCc1ccccc1,inactive
9,CN1C(=O)CN=C(c2ccccc2)c2cc([N+](=O)[O-])ccc21,inactive
10,C[Si](Cn1cncn1)(c1ccc(F)cc1)c1ccc(F)cc1,inactive
11,C[CH2][Hg][S]c1ccccc1C(=O)O,17.2 µM (active) and 11.9 µM (active)
12,CCOC(=O)c1cn2nc(OP(=S)(OCC)OCC)cc2nc1C,inactive
13,[Cl-].[Cl-].[Hg+2],6.86 µM (active)
14,CCC1(CCC(C)C)C(=O)NC(=O)NC1=O,inactive
15,CCC1(C2=NCCN2)Cc2ccccc2O1 (stereo not given),inactive
16,O=C1NC(=O)C(=O)C(=O)N1,inactive
17,CCOP(=S)(OCC)Oc1ccc(S(C)=O)cc1 (stereo not given),inactive
18,NNCCO,inactive
19,O=C(O)C(O)C(O)C(=O)O (stereo not given),inactive
20,C[N+](C)(C)CC1CO1 (stereo not given),inactive

row,SMILES,Potency
1,CCOC(=O)C1OC1(C)c1ccccc1 (stereo not given),inactive
2,CCCC[P+](CC)(CCCC)CCCC (tested in a mixture with another compound),inactive
3,Nc1cccc2ccccc12,inactive
4,COC(=O)Cc1ccccc1,inactive
5,ClCc1ccccc1Cl,inactive
6,CCC1CCC(=O)O1 (stereo not given),inactive
7,O=C=NC1CCCCC1,inactive
8,NP(N)(=O)NC(=O)c1ccc(F)cc1,inactive
9,C#CC(O)(C=CCl)CC (stereo not given),inactive
10,Nc1ccccc1C(=O)OCC(O)CO (stereo not given),inactive
11,CC(=O)OC(c1ccccc1)C(Cl)(Cl)Cl (stereo not given),inactive
12,CNC(=O)Oc1cccc(N=CN(C)C)c1,inactive
13,CC[N+]1(C)CCCC(OC(=O)C(O)(c2ccccc2)c2ccccc2)C1 (stereo not given),inactive
14,C[N+](C)(C)CCOC(=O)C(O)(c1ccccc1)c1ccccc1,inactive
15,FC(F)OC(F)(F)C(F)Cl (stereo not given),inactive
16,O=C(Cc1ccccc1)c1ccccc1,inactive
17,CC(C)(C)N(NC(=O)c1ccc(Cl)cc1)C(=O)c1ccccc1,inactive
18,COC1=CC(=O)O[C@@H](/C=C/c2ccc3c(c2)OCO3)C1,inactive
19,O=[N+]([O-])O[C@H]1CO[C@H]2[C@@H]1OC[C@H]2O[N+](=O)[O-],inactive
20,CCOC(=O)NC(O)C(Cl)(Cl)Cl (stereo not given),inactive
